Screen size: about 400,000 compounds; about 2,100 (0.53%) were called active. Inconclusive results (about 14%) are left out. The rule behind the calls is not given here. Shown is part of a subset that was picked to be rich in actives.

In the experiment the target is Ataxin-2 (Homo sapiens) (UniProt Q99700). The experiment is described as follows: qHTS for Inhibitors of ATXN expression. The experiment is classed as functional. For orientation: In qHTS, concentration-response curves come from the screen itself.
Ataxin-2 (Homo sapiens), sequence (Q99700 whole entry): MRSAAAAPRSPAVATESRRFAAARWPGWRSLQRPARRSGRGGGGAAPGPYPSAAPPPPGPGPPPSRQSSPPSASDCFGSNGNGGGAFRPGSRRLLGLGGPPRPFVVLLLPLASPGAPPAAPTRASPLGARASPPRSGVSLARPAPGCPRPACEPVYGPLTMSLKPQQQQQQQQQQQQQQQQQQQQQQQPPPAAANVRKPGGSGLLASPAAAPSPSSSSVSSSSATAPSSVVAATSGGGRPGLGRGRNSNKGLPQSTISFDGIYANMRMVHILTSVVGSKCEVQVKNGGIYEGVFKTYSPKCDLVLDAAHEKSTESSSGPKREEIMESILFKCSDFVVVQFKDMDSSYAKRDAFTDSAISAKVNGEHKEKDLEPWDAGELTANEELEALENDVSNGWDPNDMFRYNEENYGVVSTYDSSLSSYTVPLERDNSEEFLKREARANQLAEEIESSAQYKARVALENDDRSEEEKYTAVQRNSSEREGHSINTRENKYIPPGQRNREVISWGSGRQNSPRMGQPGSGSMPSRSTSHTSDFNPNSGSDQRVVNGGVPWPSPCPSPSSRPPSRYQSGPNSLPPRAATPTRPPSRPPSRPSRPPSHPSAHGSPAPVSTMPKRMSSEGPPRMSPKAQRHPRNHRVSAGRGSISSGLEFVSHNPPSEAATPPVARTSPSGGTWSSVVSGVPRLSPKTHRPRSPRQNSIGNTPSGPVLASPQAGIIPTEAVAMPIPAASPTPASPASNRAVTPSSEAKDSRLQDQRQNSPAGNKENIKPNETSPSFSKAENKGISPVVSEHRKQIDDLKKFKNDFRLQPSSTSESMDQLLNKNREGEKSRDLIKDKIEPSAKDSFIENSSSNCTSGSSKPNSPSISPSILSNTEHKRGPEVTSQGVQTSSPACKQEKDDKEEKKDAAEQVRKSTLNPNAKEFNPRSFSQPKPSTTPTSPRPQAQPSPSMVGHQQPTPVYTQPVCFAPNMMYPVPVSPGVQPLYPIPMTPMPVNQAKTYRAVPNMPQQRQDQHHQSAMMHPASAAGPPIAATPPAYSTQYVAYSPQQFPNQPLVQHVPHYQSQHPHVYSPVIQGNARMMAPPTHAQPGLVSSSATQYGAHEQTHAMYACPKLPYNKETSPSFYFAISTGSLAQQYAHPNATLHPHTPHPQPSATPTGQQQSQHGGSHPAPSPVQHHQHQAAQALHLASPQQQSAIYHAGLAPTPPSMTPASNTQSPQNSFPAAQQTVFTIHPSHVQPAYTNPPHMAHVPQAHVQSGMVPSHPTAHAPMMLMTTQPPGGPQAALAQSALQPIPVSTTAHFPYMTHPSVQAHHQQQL
Regarding `CCOC(=O)c1cc2c(=O)n3ccccc3nc2n(CCOC)/c1=N\C(=O)C(C)(C)C`, the Potency result is “inactive”.
With `COc1ccc(/C=N/Nc2ncnc3sc4c(c23)CCCC4)cc1OC`, the Potency result was “inactive”.
Consider `Cc1nn(-c2ccccc2)nc1C(=O)NNC(=O)c1cccc2ccccc12`, for which the Potency entry is “inactive”.
Consider `Cc1ccc(CNCc2c(C(=O)O)n(Cc3ccc(C)cc3)c3cc(C)ccc23)cc1`, for which the Potency was 22.4 µM (active).
For `CN(C)CCCN(C(=O)c1ccc2c(c1)CCCC2)c1nc2ccc(Cl)cc2s1` the value was 31.6 µM (active); for `Cc1cccn2c(=O)c3cc(C(=O)NC4CCCCCC4)sc3nc12`, “inactive”; for `CC(=O)Oc1ccc(-c2cc3c(OC(C)=O)cc(OC(C)=O)cc3oc2=O)cc1`, “inactive”.
`CCCCN(CCCC)CC(O)Cn1cc(/C=C/C(=O)c2ccccc2)c2ccccc21` (stereo unspecified): the Potency result is “inactive”.
Consider `O=C1NCCNC1(c1c[nH]c2ccccc12)C(F)(F)F` (stereo unspecified), for which the Potency entry was “inactive”.
Consider `COc1ccccc1-n1c(N)c(C(=O)NCC2CCCO2)c2nc3ccccc3nc21` (stereo unspecified), for which the Potency entry is “inactive”.
In the case of `c1ccc(CN2CCN(CCCNc3ccc4nnc(-c5ccccc5)n4n3)CC2)cc1`, the Potency is 22.4 µM (active).
Consider `O=C(CSc1nnc(-c2ccccc2F)n1C1CC1)Nc1ccc2[nH]c(O)nc2c1`, for which the Potency entry was “inactive”.
As to `Cc1ccc(C)c(Oc2coc3cc(O)ccc3c2=O)c1`, the Potency entry is “inactive”.
As for `COc1cc(C(=S)N2CCOCC2)ccc1OC(=O)c1ccc(Br)cc1`, the Potency entry is “inactive”.
On to `C#CCNC(=O)C[C@@H]1C[C@@]2(C(=O)OCC)CCCC=C2N(CCCCCCCC)C1=O`, for which the Potency is 20 µM (active).
Regarding `O=[N+]([O-])c1cc([N+](=O)[O-])c2[nH]nc(-c3ccccc3)c2c1`, the Potency result is “inactive”.
As for `CC(C)N=C(S)NN=C1c2ccccc2-c2ccccc21`, the Potency entry is “inactive”.
The value for `Cc1cc(O)nc2nc3ccccc3n12` was “inactive”; that for `O=c1c2ccccc2n(CC(O)CN2CCOCC2)c2ccccc12` (stereo unspecified) was “inactive”; that for `O=C1CN2CCC1C/C2=C\c1ccnc2c(Cl)cccc12` (stereo unspecified) was “inactive”.
As to `COc1ccc(-n2nc(C)c3onc(C)c3c2=O)cc1`, the Potency result was “inactive”.
In the case of `OCCN(CCO)c1nc(N2CCCCC2)c2nc(N(CCO)CCO)nc(N3CCCCC3)c2n1`, the Potency result was “inactive”.
In the case of `COc1ccc2nc(NCCCNC(=O)c3cc(OC)c(OC)c(OC)c3)c(C#N)cc2c1`, the Potency result is “inactive”.
For the compound `C=CCn1c(C)c(C(C)=O)cc(NC(=O)c2ccccc2)c1=O`, the Potency entry is “inactive”.
For `Cc1ccc(SSc2cc(C)ccc2N)c(N)c1`, the Potency was 17.8 µM (active).
Take `CN1CCN(CC/C=C2/c3ccccc3Sc3ccc(S(=O)(=O)N(C)C)cc32)CC1`: the Potency was 35.5 µM (active).
In the case of `Cc1ccc2nc3nc(NCC4CCCO4)c(C(=O)NC4CCCC4)cc3c(=O)n2c1` (stereo unspecified), the Potency entry was “inactive”.
In the case of `Cc1nc(C/C(=N\N)c2ccc(O)cc2O)cs1`, the Potency result is “inactive”.
Take `Cc1ccc2[nH]c3c(c2c1)CN(C(=O)CN1CCCCC1)CC3`: the Potency result is “inactive”.
For `COc1ccc(CCNC(=O)c2c(C)nn(-c3ccc(F)cc3)c2-n2cccc2)c(OC)c1OC`, the Potency was 35.5 µM (active).
The value for `COc1ccc(OCCCC(=O)ON=C(N)c2ccccc2C)cc1` was “inactive”; that for `COc1ccc2c(c1)CCc1cn3ncc(C#N)c3nc1-2` was “inactive”; that for `COc1ccc(Cn2c(C(=O)O)c(CNCCc3ccco3)c3ccc(C)cc32)cc1` was 31.6 µM (active).
`CCOc1cc(/C=N/NC(=O)Nc2ccccc2)ccc1O`: the Potency entry was “inactive”.
As for `Cc1ccc(SCc2nn(C)c(Cl)c2C=O)cc1`, the Potency entry was “inactive”.
The value for `COc1cc2c3nnc(-c4ccccc4)c-3cn(Cc3ccccc3F)c2cc1OC` was “inactive”.
For `Cc1nc2c(o1)C(=O)c1ccccc1C2=Nc1ccccc1` the value was 31.6 µM (active); for `O=C(Nc1ccccc1N1CCOCC1)c1cc(Br)c(Br)s1`, “inactive”; for `CCOC(=O)C1CCN(Cc2ccc3ccccc3c2)CC1`, “inactive”.
Take `O=S(=O)(Nc1cccc(-c2nc3cccnc3s2)c1)c1ccc2c(c1)OCCO2`: the Potency result is “inactive”.
For the compound `COc1cc(CCNC2=CC(=O)c3ncccc3C2=O)ccc1O`, the Potency is 16.8 µM (active).
For `CCN1C(=O)/C(=C\C=C2/C=CC=CN2CC)SC1=S` the value was 20 µM (active); for `O=C(O)c1cc([N+](=O)[O-])ccc1-c1ccc([N+](=O)[O-])cc1C(=O)O`, “inactive”.
For the compound `CC(=O)Oc1ccc(N2C(=O)c3cccc4c([N+](=O)[O-])ccc(c34)C2=O)cc1`, the Potency result is “inactive”.
Turning to `CCCCc1c(-c2ccccc2Br)ncn1CCc1ccccc1OC`, the Potency was 28.2 µM (active).
For the compound `CCCn1c(O)nnc1SCC(=O)N1N=C2/C(=C/c3ccc(OC)cc3)CCCC2C1c1ccc(OC)cc1` (stereo unspecified), the Potency is 25.1 µM (active).
With `COc1ccc(OC(C)C(=O)N(C)Cc2nc(-c3ccc(C)cc3)no2)cc1` (stereo unspecified), the Potency entry is “inactive”.
For `CC(=O)Nc1cc(-c2ccc(N3CCN(C)CC3)cc2)cn2c(-c3ccc(F)c(Cl)c3)cnc12` the value was 35.5 µM (active); for `N=c1c(C(=O)NCC2CCCO2)cc2c(=O)n3ccccc3nc2n1C1CCCC1` (stereo unspecified), “inactive”; for `C=CCC[C@H](Cc1ccc(F)cc1)C(=O)OC[C@H](Cc1c[nH]c2ccccc12)NC(=O)[C@@H](CC=C)CC(=O)NCCO`, 28.2 µM (active).
As to `Cc1ccc(-n2c(=O)c(C#N)cc3c(=O)n4ccccc4nc32)cc1C`, the Potency entry is “inactive”.
For the compound `CCOc1ccccc1Oc1c[nH]nc1-c1ccc(OCC(=O)NN)cc1O`, the Potency entry is “inactive”.
For `COc1cccc(/C=C/c2nc(C#N)c(NC3CCCCC3)o2)c1` the value was “inactive”; for `O=C(C1=C[C@@H](C2CCCCC2)C[C@@H](OCc2ccc(CO)cc2)O1)N1CCN(Cc2ccccc2)CC1`, 39.8 µM (active).
Regarding `Nc1nc(O)cc(N=Nc2ccc(O)cc2)n1`, the Potency is 17.8 µM (active).
In the case of `CCOc1ccc2c(c1)C(N(CCN1CCOCC1)C(=O)Nc1ccccc1)CC(C)(C)O2` (stereo unspecified), the Potency result is “inactive”.
As for `CCOc1ccc(-c2ccc(/C=C3/C(=N)N4C=CSC4=NC3=O)o2)c([N+](=O)[O-])c1`, the Potency is 31.6 µM (active).
Turning to `CCc1nnc(NC(=O)CSc2n[nH]c3c4ccccc4nc-3n2)s1`, the Potency result is “inactive”.
For `CCOC(=O)C1C(C(=O)NN)C1C(=O)Nc1ccccc1` (stereo unspecified) the value was “inactive”; for `O=C1OCCN1C(=O)[C@H]1[C@H](c2ccccc2)C(c2cccc(Cl)c2)=NN1c1ccccc1`, “inactive”.
For `COc1ccc2nc3ccccc3[n+]([O-])c2c1`, the Potency result is “inactive”.
Regarding `Cc1ccc(-n2c3nc(=O)n(C)c(=O)c-3cc3ccccc32)cc1`, the Potency result is “inactive”.
For `O=C1NCCCC1C(=O)N/N=C/c1ccc(Cl)cc1` (stereo unspecified) the value was “inactive”; for `CCN(CC)c1ccc(/C=C/C(=O)C2C(=O)C=C(C)OC2=O)cc1` (stereo unspecified), “inactive”.
In the case of `C=CC[C@H](CC(=O)N(CCO)Cc1ccccc1)C(=O)N[C@H](COC(=O)[C@@H](CC=C)CC(=O)OC(C)(C)C)Cc1ccccc1`, the Potency was 35.5 µM (active).
On to `O=C(O)/C=C/c1nc(-c2ccccc2)n2ccccc12`, for which the Potency entry was “inactive”.
The value for `COc1ccc(CCN2C(=O)CC(C(N)=O)S/C2=N\c2ccccc2)cc1` (stereo unspecified) was “inactive”.
`COCCn1c(N)c(C#N)c2nc3ccccc3nc21`: the Potency result was “inactive”.
Turning to `Cc1sc(N)c(C(=O)c2ccccc2)c1C`, the Potency result is “inactive”.
With `Cc1nnc(N2CCCC(C(=O)NCCN(C)C)C2)c2nn(-c3ccccc3)c(C)c12` (stereo unspecified), the Potency was 44.7 µM (active).
Turning to `N#C/C(=C/c1cccn1-c1cccc(C(=O)O)c1)c1ccc(F)cc1`, the Potency result was “inactive”.
`CC(C)(C)c1cc(C(=O)NN)n(Cc2ccc(F)cc2)n1`: the Potency entry is “inactive”.
On to `CCCn1nc(NC(=O)c2ccco2)c2cc3ccccc3nc21`, for which the Potency result is “inactive”.
Take `COc1ccccc1-c1cc(C(=O)Nc2cc(C)n(Cc3ccc(Cl)cc3)n2)no1`: the Potency was 28.2 µM (active).
For `O=S(=O)(c1ccc2ccccc2c1)N1CCc2ccccc21` the value was “inactive”; for `Oc1c(Br)cc(Cl)cc1/C=N/c1ccc(N2CCOCC2)cc1`, “inactive”.

(Values after ChEMBL document CHEMBL1201862, “PubChem BioAssay data set” (2004).)
